Experimental findings from the OligoGym collection are described below.
Further: reference of the scale not given here.

One assay concerns the target ZNF836. The assay is described as follows: pooled miR-30 sensor sort-seq; sequence = guide strand. Particulars: shRNA.
Regarding TAAGACTTGAAGACACTCTAAA, the sensor-assay potency score (higher = more potent) was -0.52.

With TTTGTTTCCACTATGAACTGTC, the sensor-assay potency score (higher = more potent) came to 1.2. Regarding TTTCTCTGTAGTATGTACCATC, the sensor-assay potency score (higher = more potent) was -0.51.

TTTGTTTTCTACATCCTCTTGA showed a sensor-assay potency score (higher = more potent) of 0.866.

Regarding TAACTTTGACTAAAGGACTTGC, the sensor-assay potency score (higher = more potent) amounted to 0.219. Sequence TTGAACGCTGAGTATAGGCTTT had a sensor-assay potency score (higher = more potent) of 0.0637.

TTCAGTTTGAAATTTCTGCAGT displayed a sensor-assay potency score (higher = more potent) of 0.363. Still for that read-out and setting: the same measure for TTGTTTTAAGACTCTCTGCAGT: -0.237; for TAGGAGAACATCTAAAGGCTTT: 0.15; for TTGACTGAAGACCTTGTCGCAT: -0.213.

In a further assay the target is ZNFX1. The description is as above. Particulars: shRNA.
For the sequence TAATTTGCCAAACAGACTCGTT, the sensor-assay potency score (higher = more potent) was -0.716.

The sequence TTTATTATGAGAGTTAGTCTGC registered a sensor-assay potency score (higher = more potent) of 0.368.

As for TTCTCTGCTATCTTGTAGCGGG, the sensor-assay potency score (higher = more potent) is -0.426. Still for that read-out and setting: then TTGTCCACAACATGGACCCTGA, with -0.839; and TTCAATCTCTTCTAGCCGCTGT, with 0.737. TAACACACAACCAAGATGGGGA displayed a sensor-assay potency score (higher = more potent) of 0.323. Same read-out and setting: the same measure for TTTCTCTTCTAAGACATGCATC: -0.81. The same measure, in the same setting: the same measure for TACAACTGTAGCCAGAGCCTAT: -0.979; for TTGGTCTCTAGCTTCGTCGCTG: 0.295; for TTGAATAATAGCCAGTTCCCTT: -1.02. The same measure, in the same setting: the same measure for TAGACCTCTACTGCTATGCTAT: -0.477; for TTTGTCCACAACATGGACCCTG: -0.317.

The next assay addresses ZNRF2. The assay is described as above. Particulars: shRNA.
Turning to TAAACACATTACAAGATGCAAA, the sensor-assay potency score (higher = more potent) is -1.15. On the same count and under the same terms, then TTACTTCAAACCATTCATCTAT, with 0.146; and TCGTGCTATAGTATCTCCCTGC, with 0.0677. Take TTATGATATATGCATAGACAAG: the sensor-assay potency score (higher = more potent) is -1.91. The same measure, in the same setting: the same measure for TTGTCAAGACAAGAAAACCTAT: -0.902.

With TTTATCAGTATTACCTATGTAG, the sensor-assay potency score (higher = more potent) was 0.361.

Consider TTAAACACATTACAAGATGCAA, for which the sensor-assay potency score (higher = more potent) was -0.454.

With TACTTCAAACCATTCATCTATG, the sensor-assay potency score (higher = more potent) is -0.758. Same read-out and setting: then TTGTTAAACACATTACAAGATG, with -1.34; and TGCATAGACAAGGCAGTCGTGC, with -0.863.

ATAGACAAGGCAGTCGTGCTAT had a sensor-assay potency score (higher = more potent) of 0.0716.

The next assay concerns the target ZSCAN21. Described as above. Particulars: shRNA.
Sequence TGATACAAACTCTATCACCGGA registered a sensor-assay potency score (higher = more potent) of 0.695. On the same count and under the same terms, the same measure for TTTCTCTTCTTTCTCCTCGACT: -0.944. The sequence TAGGAACTGATTCTCTACCTTT gave a sensor-assay potency score (higher = more potent) of 0.143. The same measure, in the same setting: then TAAAACAACGACAACAACAGGA, with 0.555. Same read-out and setting: then TTTAAGAAGGTCTGAGCTCTGC, with 0.0311; and TAATGTTTCTTCCTTAACTAGA, with -0.759.

TTCGTTACACTGATAAGGCTTC came in with a sensor-assay potency score (higher = more potent) of 0.478.
